Hits are enriched below; roughly 2.3% of the tested compounds scored in any of these assays.
PAD4 inh = blocks human protein arginine deiminase 4 | recombinant PAD4, RCA probe fluorescence polarization | Q9UM07 | AID 485272 | inhibition, % at 6.36 µM | hit rate 0.41% among 330,000;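 active = percent inhibition above a cutoff equal to the mean of all tested compounds plus 3 SD, cut at about 15% in these data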;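 also: 0% = PAD4 with RCA probe and DMSO and 100% = probe without PAD4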
PME-1 primary = PME-1 (human) inhibition; recombinant PME-1, FP-Rh probe fluorescence polarization; inhibition, % at 5.9 µM; hit rate 0.53% among 320,000;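 active = inhibition above the campaign mean of all compounds plus 3 SD, cut at about 26% in these data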;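 also: competitive labeling of PME-1 active site by serine hydrolase directed probe; 0% = PME-1 with DMSO and 100% = wells lacking PME-1 enzyme; inhibitors block probe labeling so polarization falls and inhibition rises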
Fam108B inh = counter-screen for RBBP9 inhibitors: inhibitors of mouse Fam108B; recombinant Fam108B, FP-Rh probe fluorescence polarization; inhibition, % at 9.51 µM; hit rate 0.33% among 300,000; AID 1947;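 active = inhibition above the screen mean inhibition plus 3 SD, computed separately per campaign, cut at about 18% in these data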;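 also: inhibitors lower polarization as less probe binds the enzyme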
GSTO1 inh = counter-screen for RBBP9 inhibitors: inhibitors of human GSTO1; recombinant GSTO1, activity-based probe fluorescence polarization; hit rate 1.1% among 300,000; inhibition, % at 5.96 µM; P78417;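 active = inhibition above the campaign mean inhibition plus 3 SD, cut at about 35% in these data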;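 also: 0% = GSTO1-1 with DMSO and 100% = wells lacking GSTO1-1 enzyme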
Target sequence (P78417 whole entry, looked up): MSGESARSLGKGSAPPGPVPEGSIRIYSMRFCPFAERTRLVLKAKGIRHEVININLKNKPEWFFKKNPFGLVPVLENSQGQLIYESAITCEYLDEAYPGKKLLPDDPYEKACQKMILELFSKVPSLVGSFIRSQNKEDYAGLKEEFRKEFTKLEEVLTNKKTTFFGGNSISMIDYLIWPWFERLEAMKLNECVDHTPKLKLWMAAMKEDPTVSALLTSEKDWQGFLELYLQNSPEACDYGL
pPAFAH inh = pPAFAH (human) enzyme inhibition | hit rate 1.5% among 330,000 | recombinant pPAFAH, FP-rhodamine probe fluorescence polarization | inhibition, % at 3.39 µM;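 active = inhibition above the mean inhibition across the screen plus 3 SD, cut at about 25% in these data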;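 also: inhibitors block binding of the rhodamine activity-based probe so polarization drops; 0% = enzyme with DMSO and 100% = wells lacking pPAFAH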
pPAFAH FP conf = pPAFAH (human) inhibition, confirmed; shares compounds with pPAFAH inh; recombinant pPAFAH, FP-Rh probe fluorescence polarization; inhibition, % at 3.39 µM; hit rate 72% among 2,300; AID 463230;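 active = mean inhibition of the triplicate above the hit cutoff set for the earlier primary screen, cut at about 25% in these data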;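 also: 0% = enzyme with DMSO and 100% = wells lacking pPAFAH enzyme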
An asterisk follows results filed as active.

For CN(C(=O)CSc1nc(O)cc(=O)n1C1CCCC1)c1ccccc1 the results were PAD4 inh -1, PME-1 primary -4, Fam108B inh -4, GSTO1 inh 2, pPAFAH inh 48* and pPAFAH FP conf 8.
Cc1coc2c1C(=O)C(=O)c1c-2ccc2c1CCCC2(C)C was read as PAD4 inh -1, PME-1 primary 8, Fam108B inh 8, GSTO1 inh 28, pPAFAH inh 56* and pPAFAH FP conf 70*.
For O=C(OCC(=O)N1CCCCC1)c1cc2ccccc2cc1O the results were PAD4 inh -6, PME-1 primary 3, Fam108B inh 1, GSTO1 inh 3 and pPAFAH inh -3.
Screening CCOCCn1c(=O)c2c(nc3n2CCCN3CCc2ccccc2)n(C)c1=O returned PAD4 inh -1, PME-1 primary -6, Fam108B inh -3, GSTO1 inh 4 and pPAFAH inh 4.
Screening FC(F)C(F)(F)C(F)(F)C(F)(F)c1cc(-c2ccccc2)n[nH]1 returned PAD4 inh 1, PME-1 primary -14, Fam108B inh -3, GSTO1 inh -2, pPAFAH inh 56* and pPAFAH FP conf 50*.
O=C(CCCN1C(=O)/C(=C/c2ccccc2Cl)SC1=S)NNC(=O)c1ccc(Cl)cc1 was read as PAD4 inh -7, PME-1 primary -6, Fam108B inh -10, GSTO1 inh -7 and pPAFAH inh -4.
For Cc1ccc(N2NC(=O)/C(=C\c3cc4c(cc3[N+](=O)[O-])OCO4)C2=O)cc1C the results were PAD4 inh -1, PME-1 primary 13, Fam108B inh 12, GSTO1 inh 28, pPAFAH inh 48* and pPAFAH FP conf 15.
COc1ccc(NS(=O)(=O)c2ccc(NC(=O)c3ccc(CN4CCOCC4)cc3)cc2)cc1 was read as PAD4 inh -1, PME-1 primary -3, Fam108B inh -3, GSTO1 inh -26 and pPAFAH inh 21.
`Cc1nc(-c2ccccc2)sc1C(=O)Nc1ccc(S(N)(=O)=O)cc1` gave PAD4 inh -3, PME-1 primary -15, Fam108B inh 0, GSTO1 inh 1, pPAFAH inh 46* and pPAFAH FP conf -7.
For C[C@H](CO)N1C[C@H](C)[C@@H](CN(C)S(C)(=O)=O)Oc2ccc(NC(=O)Nc3ccc(C(F)(F)F)cc3)cc2C1=O the results were PAD4 inh -3, pPAFAH inh 44* and pPAFAH FP conf 45*.
Screening CC(C)C(=O)NC(c1cccs1)c1cc([N+](=O)[O-])c2cccnc2c1O (stereo unspecified) returned PAD4 inh -9, PME-1 primary 10, Fam108B inh 7, GSTO1 inh -2, pPAFAH inh 84* and pPAFAH FP conf 79*.
COc1ccc(C)cc1N(C(=O)c1ccco1)C(C(=O)NC1CCCC1)c1cc(OC)c(OC)c(OC)c1 (stereo unspecified) was read as PAD4 inh 0, PME-1 primary -8, Fam108B inh 2, GSTO1 inh 6 and pPAFAH inh 1.
For C[C@@H]1COC(=O)[C@H](Cc2ccc(F)cc2)CC/C=C\C[C@@H](CC(=O)NCCO)C(=O)N1 the results were PAD4 inh 5 and pPAFAH inh -4.
For CC(=O)N1N=C(c2ccc3ccccc3c2)OC1(C)C the results were PAD4 inh 1, PME-1 primary 0, Fam108B inh -1, GSTO1 inh -1 and pPAFAH inh 4.
O=C(O)/C=C\C(=O)Nc1ccc(N2CCN(c3ccc(Cl)c(Cl)c3)CC2)cc1 was read as PAD4 inh -3, PME-1 primary -2, Fam108B inh 4, GSTO1 inh 28 and pPAFAH inh 11.
COc1ccc2ccccc2c1/C=N/Nc1ccc(Cl)c(C(=O)O)c1 was read as PAD4 inh 8, PME-1 primary 6, Fam108B inh 5, GSTO1 inh 29 and pPAFAH inh 10.
O=C1NC[C@H](CC2CCCCC2)N(CCc2cccc(F)c2)C1=O was read as PAD4 inh 1, PME-1 primary 2, Fam108B inh 2, GSTO1 inh 1 and pPAFAH inh 3.
Screening O=C(Cn1cnc([N+](=O)[O-])n1)c1ccc(O)c(O)c1 returned PAD4 inh 4, PME-1 primary 6, Fam108B inh -2, GSTO1 inh 31, pPAFAH inh 56* and pPAFAH FP conf 20.
`O=S(=O)(c1cccc2cccnc12)N1CCN(Cc2ccccc2)CC1` gave PAD4 inh -4, PME-1 primary -3, Fam108B inh -2, GSTO1 inh 3 and pPAFAH inh 0.
`O=C(COC(=O)c1c(Cl)cccc1Cl)NCc1cccs1` gave PAD4 inh -1 and pPAFAH inh 4.
`Cc1ccnc(NCc2ccccc2O)c1` gave PAD4 inh 1, PME-1 primary 0, Fam108B inh 0, GSTO1 inh 1, pPAFAH inh 41* and pPAFAH FP conf 1.
COc1cc(C=NNc2ccc(S(=O)(=O)Nc3ccccc3C(=O)O)cc2[N+](=O)[O-])ccc1O was read as PAD4 inh 6, pPAFAH inh 63* and pPAFAH FP conf 78*.
Screening CCOC(=O)N1CCN(C(=O)c2ccc3c(=O)n4c(nc3c2)CCCCC4)CC1 returned PAD4 inh 0, PME-1 primary 3, Fam108B inh 6, GSTO1 inh 0, pPAFAH inh 56* and pPAFAH FP conf 1.
Screening CN1CCN(NS(=O)(=O)c2ccc(Cl)cc2)CC1 returned PAD4 inh 2, PME-1 primary 3, Fam108B inh -4, GSTO1 inh 2 and pPAFAH inh 4.
For CS(=O)(=O)N(CC(=O)NCCSCc1ccccc1)c1ccccc1F the results were PAD4 inh -7, PME-1 primary -6, Fam108B inh -5, GSTO1 inh -4 and pPAFAH inh 1.
`CCOC(=O)C1CCN(C(=O)CCn2c(=O)c3cccn3c3cccnc32)CC1` gave PAD4 inh -3, PME-1 primary 3, Fam108B inh -2, GSTO1 inh 1 and pPAFAH inh 2.
COc1cc(CN2CCC(CCC(=O)NC3CC3)CC2)cc(Cl)c1OC was read as PAD4 inh -8, PME-1 primary 5, Fam108B inh -4, GSTO1 inh 2 and pPAFAH inh 0.
CCCCNC(=O)CSc1nc(Cc2ccccc2)nc2ccccc12 was read as PAD4 inh 4, PME-1 primary 4, Fam108B inh 2, GSTO1 inh -2 and pPAFAH inh -2.
For COc1ccc(OC)c(Nc2cc(-c3ccccc3)nc(N)n2)c1 the results were PAD4 inh 4, PME-1 primary 1, Fam108B inh 4, GSTO1 inh 0, pPAFAH inh 43* and pPAFAH FP conf 37*.
